# Results: PubChem BioAssay AID1851 (National Center for Advancing Translational Sciences (NCATS), 2009)
# Values joined by “and” are separate entries in the source; they are usually repeats but may differ in a detail not shown here. Equal values may be shown once. About 4,000 (25%) of roughly 16,000 compounds were called active. About 26% were inconclusive and are not listed. The list is a sample of the results. Values without a mark were called inactive. Calls come from the whole dose curve; as a rule, active = well fitted curve in the direction sought with a large enough effect; inconclusive = small, poorly fitted or top-dose-only effect, or effect the other way; inactive = no such curve, though single readings can be large or run the other way.
# Biological target: Cytochrome P450 2C9 (Homo sapiens) (UniProt P11712)
# Assay: Cytochrome panel assay with activity outcomes
# Conditions: recombinant CYP, pro-luciferin dealkylation, luminescence, p450-cyp2c9; series mostly up to 57.1 µM; activity, negative = inhibition: at the top concentration
# % is set by controls: 0 for no effect and ±100 for the full control effect.
# Chain of Cytochrome P450 2C9 (Homo sapiens) (P11712 whole entry, looked up): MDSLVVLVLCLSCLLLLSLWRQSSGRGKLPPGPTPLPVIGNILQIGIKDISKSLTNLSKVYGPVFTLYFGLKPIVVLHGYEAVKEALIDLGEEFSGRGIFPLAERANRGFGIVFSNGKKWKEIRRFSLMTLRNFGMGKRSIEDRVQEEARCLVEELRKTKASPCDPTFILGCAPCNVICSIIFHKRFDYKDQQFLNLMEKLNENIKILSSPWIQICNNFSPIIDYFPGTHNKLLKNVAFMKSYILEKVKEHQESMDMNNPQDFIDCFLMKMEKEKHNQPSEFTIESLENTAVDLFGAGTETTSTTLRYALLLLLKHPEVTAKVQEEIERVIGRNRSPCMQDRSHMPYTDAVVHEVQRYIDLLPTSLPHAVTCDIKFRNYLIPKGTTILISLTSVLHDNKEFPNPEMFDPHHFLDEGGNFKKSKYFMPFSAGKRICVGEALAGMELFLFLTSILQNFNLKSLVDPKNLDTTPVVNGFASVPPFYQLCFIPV
SMILES,AC50,"activity, negative = inhibition"
Cc1cc2ccccc2n1CCNC(=O)C1CCCC1,–,-42.8%
CN(C)CCN(c1ccccn1)c1ccccn1,–,0.501% [at 11.4 µM]
O=C1C(=O)c2ccccc2C(O)=C1C(CCc1ccccc1)C1=C(O)c2ccccc2C(=O)C1=O,3.16 µM (active),–
CCCC[C@H]1C[C@@H]1[C@@H]1N(P(=O)(c2ccccc2)c2ccccc2)[C@](CO)(c2ccccc2)CC12CC2,15.8 µM (active),–
CN(C)S(=O)(=O)c1ccc(NC(=O)COC(=O)c2ccccn2)cc1,10 µM (active),–
CN(C)Cc1cc(C(C)(C)C)ccc1-c1ccc(C(C)(C)C)cc1CN(C)C,–,12.6% [at 11.4 µM]
CC(C)=NO[C@@H](C)c1cn([C@H](CO)Cc2ccccc2)nn1,–,16.5% [at 11.4 µM] and 5.66% [at 11.4 µM]
CN(C)CCCN1c2ccccc2Sc2cnccc21,–,5.82% [at 11.4 µM]
COCCn1c(=O)c(-c2ccc(OC)cc2)nc2cnc(Oc3cccc(Cl)c3)nc21,0.631 µM (active),–
COc1ccccc1CNc1cc(-c2ccc(C(=O)N(C)C)cc2)ncn1,–,10% [at 2.29 µM]
Cn1c(CCNC(=O)c2ccccc2Cl)n[nH]c1=S,–,-15.2%
O=C(c1cc(C(F)(F)F)cc(C(F)(F)F)c1)N1CCC[C@@]2(CCN(c3ccccn3)C2)C1,–,-4.83%
COCOc1cc(OC)ccc1C(=O)/C=C\c1ccc2c(c1)OCO2,2.51 µM (active),–
C[N+]1(CCC[N+]2(C)C[C@H]3[C@H](C2)[C@H]2C=C[C@@H]3CC2)CCOCC1 (stereo partly drawn),–,-9.72% [at 11.4 µM]
CN1CCN(c2nc(-c3ccoc3)nc3ccccc23)CC1,–,6.78% [at 2.29 µM]
CO[C@H]1[C@H](O[C@H]2O[C@@H](C)[C@@H](O[C@@H]3C[C@](C)(O)[C@H](OC(=O)CC(C)C)[C@H](C)O3)[C@@H](N(C)C)[C@@H]2O)[C@@H](CC=O)C[C@@H](C)[C@@H](O)/C=C\C=C/C[C@@H](C)OC(=O)C[C@H]1OC(C)=O,–,9.52% [at 25.6 µM]
Cc1cccc(CN2CCN([C@@H](c3ccccc3)c3ccc(Cl)cc3)CC2)c1,–,-14.8% [at 25.6 µM]
CCOC(=O)C1=C(C)N=C2c3ccccc3C(=O)C2C1c1ccc(Cl)cc1 (stereo not drawn),0.562 µM (active),–
COc1ccc(OC)c2[nH]c(=O)c(CCNC(=O)c3ccc(S(=O)(=O)N(C)C)cc3)cc12,7.94 µM (active),–
COc1ccc2oc(C(=O)c3ccccc3)c(N)c2c1,11.2 µM (active),–
O=C1Oc2ccccc2C(=O)/C1=C\N1C(=O)N/C(=C\c2ccccc2O)C1=O,1 µM (active),–

SMILES,AC50,"activity, negative = inhibition"
N=C(N)[C@H](N=Nc1ccccc1)C(N)=O,–,-7.82% [at 11.4 µM]
CC(=O)[C@H](C(=N)C#N)C(=O)Nc1ccccc1,–,10.8% [at 11.4 µM]
Cc1ccc(S(=O)(=O)NC(=O)Nc2ncn[nH]2)cc1,–,4.99% [at 11.4 µM]
Cc1cc(C)c2c(N=NN(C)C)[nH]nc2n1,–,-25.9%
CN(C)C(=O)c1ccc(-c2nc(Nc3ccc(F)cc3)c3ccccc3n2)cc1,–,-11.1% [at 2.29 µM]
Cc1cnc(CNc2ccnc(-c3ccoc3)n2)cn1,–,12.6% [at 2.29 µM]
COC(=O)Cn1nc(-c2ccccc2)n(-c2ccccc2)c1=S,–,-24.6%
O=C(O)c1cc(C(=O)O)nc(C(=O)O)c1,–,13.5% [at 11.4 µM]
CC(=O)c1sc(N)c(C(=O)OC(C)C)c1C,10 µM (active),–
COc1ccc(C(=O)Nc2ccc(OCC(F)(F)C(F)F)c(C(F)(F)F)c2)cc1OC,7.94 µM (active),–
N=C(N)SCCc1ccncc1,–,6.27% [at 11.4 µM]
Cn1c(=O)c2c(n(Cc3ccccc3)c1=O)NC(=O)C2CC(=O)NCc1cccc(Cl)c1 (stereo not drawn),12.6 µM (active),–
CO[C@@H]1COC(=O)CC=C[C@@H](C)[C@@H]2C=C[C@H](O)[C@@H](COC(=O)C/C=C\[C@H]1C)O2,–,10.7% [at 11.4 µM]
Nc1nc2c(nc(Br)n2[C@@H]2O[C@H]3COP(=O)(O)O[C@H]3[C@@H]2O)c(=O)[nH]1,–,-3.31%
Cc1cnc(CNc2ccnc(-c3cccc(NS(C)(=O)=O)c3)n2)cn1,–,16.8% [at 2.29 µM]
Cc1nc2ccccc2nc1-c1ccc(N=[N+]([O-])c2ccc(-c3nc4ccccc4nc3C)cc2)cc1,–,-2.63% [at 11.4 µM]
O=C=Nc1ccc(Cc2ccc(N=C=O)cc2)cc1 (tested in a mixture with another compound),–,2.55% [at 11.4 µM]
CC1CCCC(C)N1C(=O)C1CC(c2ccc(F)cc2)=NO1 (stereo not drawn),10 µM (active),–
O=c1c(-c2ccc(F)cc2)nc2cnc(N3CCNCC3)nc2n1C1CC1,1 µM (active),–
CC(=O)N1CCC2(CCN(Cc3ccccc3)CC2)CC1,–,-0.802%
CCC(NC(=O)c1ccccc1NC(=O)c1ccco1)C(=O)NC1CCCCC1 (stereo not drawn),7.08 µM (active),–

SMILES,AC50,"activity, negative = inhibition"
CCN(CC)C(=O)CSc1nc(O)cc(=O)n1CC,–,-12.4%
Cc1cc(C)nc(Nc2n[nH]c(COc3ccc4ccccc4c3)n2)n1,inactive,–
Cc1cccc(-n2nnc3cnn(C)c3c2=O)c1,–,-26.3%
CC(C)(C)C(=O)N(CCN(C(=O)C(C)(C)C)c1ccccc1)c1ccccc1,15.8 µM (active),–
Clc1ccccc1-c1cc(NCc2cccnc2)ncn1,–,-1% [at 2.29 µM]
Cc1ccc(NC(=O)c2ccc(CSc3nnc(-c4ccncc4)n3C)cc2)cc1,–,-29.8%
CCCn1c(=O)c2[nH]c(-c3ccc(OCC(=O)NCCN)cc3)nc2n(CCC)c1=O,–,-17.5%
O=C(CCN1CCN(c2ccccc2F)CC1)Nc1ccccc1F,3.98 µM (active),–
COc1cccc(=O)c2c(C)n(-c3cc(C)cc(C)c3)c(C)c12,3.98 µM (active),–
COc1ccc(NC2=NC(=S)N(c3ccc(C)cc3)C23CCCCC3)cc1,–,20.2%
C[N+](C)(CCCCCC[N+](C)(C)CCCN1C(=O)c2cccc3cccc(c23)C1=O)CCCN1C(=O)c2cccc3cccc(c23)C1=O,–,10.1%
O=C(NCCNc1ccc([N+](=O)[O-])cc1)c1ccccc1Br,14.1 µM (active),–
COC(=O)c1cc(C#N)c(Oc2ccc(OC)cc2)nc1C,14.1 µM (active),–
Clc1ccccc1NN(Cc1ccccn1)c1ccccc1Cl,–,-64.2% [at 11.4 µM]
O=C1c2ccccc2C2=Nc3ccccc3SC(c3ccccc3F)C12 (stereo not drawn),0.0891 µM (active),–
CN1CCN(c2ncc3nc(-c4ccc(Cl)cc4)c(=O)n(Cc4ccc(F)cc4)c3n2)CC1,–,-3.9%
CN(C)CCNS(=O)(=O)N(C)C,–,11.3% [at 11.4 µM]
O=c1/c(=C\c2ccc(O)cc2)sc2n1C(c1ccccc1)C(c1ccccc1)=NN=2 (stereo not drawn),3.55 µM (active),–
Cc1cc(C)cc(N(C(=O)Cc2cccs2)C(C(=O)NC2CCCCC2)c2ccccn2)c1 (stereo not drawn),17.8 µM (active),–
Cc1ccc(NC(=O)N/C=C/c2ccco2)cc1C,15.8 µM (active),–
NNC(=O)c1nn(-c2ccc(Cl)cc2)ccc1=O,–,-4.57%

SMILES,AC50,"activity, negative = inhibition"
CCOC(=O)c1ccc(Cl)c(NC(=O)c2ccc(-c3ccccc3)cc2)c1,–,0.219%
N=C1SCC(=O)N1c1nc(-c2ccccc2)cs1,–,-16.5%
CS(=O)(=O)c1ccc(-c2cc(Br)sc2-c2ccc(F)cc2)cc1,0.794 µM (active),–
[N-]=[N+]=NC[C@@H]1O[C@@H](n2cnc3c(N)ncnc32)[C@@H]2O[C@@H]21,–,2.07% [at 11.4 µM]
CCSC[C@@H](N)C(=O)O,–,4.58% [at 11.4 µM]
O=C(NCCCN1CCCC1=O)Nc1ccc(F)c(Cl)c1,–,-29.7%
COC(=O)C/C=C\[C@@H](C)[C@@H](/C=N\OC[C@@H](O)COCc1ccco1)OC,–,-26.7% [at 11.4 µM]
CC[C@]1(C)CC(=O)NC1=O,inactive,–
CC(C)CC(C(=O)NCC1CCCO1)N(C(=O)Cn1nnc(-c2ccc(F)cc2)n1)c1ccccc1F (stereo not drawn),11.2 µM (active),–
N=C(N)SCCCN,–,7.79% [at 11.4 µM]
Cc1nc2cnc(Oc3cccc(Cl)c3)nc2n(C2CC2)c1=O,12.6 µM (active),–
CC1(C)OCC([C@H](O)C2=CCCCC2=O)CO1,–,2.86% [at 11.4 µM]
COc1cccc(Cn2c(=O)c(-c3cc(F)cc(F)c3)nc3cnc(N4CCNCC4)nc32)c1,7.94 µM (active),–
c1nc(NCCN2CCOCC2)c2cc(-c3ccoc3)ccc2n1,–,-2.85% [at 2.29 µM]
Nc1cccc(OCc2nc(N)nc(N)c2-c2ccc(Cl)cc2)c1,–,-4.32% [at 11.4 µM]
Cc1ccc(-n2nc3c(c2NC(=O)c2cccs2)CSC3)cc1,3.55 µM (active),–
COc1ccc(CCCC(=O)NC2CCCCC2)cc1,10 µM (active),–
Cc1ccc(S(=O)(=O)NCc2ccccc2)cc1,–,-8.12%
Cc1ccc(Nc2ncccc2C(=O)NCc2cccs2)c(C)c1,15.8 µM (active),–
CN1CCCN(C)C1c1cc([N+](=O)[O-])ccc1O,–,-15.9% [at 11.4 µM]
